High-throughput results deposited in PubChem BioAssay by National Center for Advancing Translational Sciences (NCATS).
A selection: hits, their analogues and other compounds. The true share with any hit is near 21%.
DT40 TDP1 CPT: qHTS for Inhibitors of human tyrosyl-DNA phosphodiesterase 1 (TDP1): qHTS in cells in presence of CPT; chicken DT40 Tdp1-/-;hTDP1 cells + 20 nM CPT, ATP luminescence, 48 h; Potency, µM (top dose mostly 46.2 µM), inactives show at the highest dose activity change, negative = growth inhibition, actives largely listed as inhibitors; 420,000 tested, 12% active; AID 686979, 2013; further: potency means the concentration at half of the fitted maximal effect; on the % scale 0 is the no-effect control and ±100 the full control effect; nearly all actives have a fitted effect of over 55% in size
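Cell growth measured by CellTiter-Glo luminescence after a minimum 48 h, 37 C compound exposure with 20 nM CPT in Tdp1-knockout DT40 cells stably expressing hTDP1, seeded 400/well; qHTS titration format.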
ClpP mod: qHTS Assay for Activators of ClpP. ATP-dependent Clp protease proteolytic subunit (Bacillus subtilis (strain 168)), P80244. purified B. subtilis ClpP, FRET peptide cleavage, 20 min. Potency, µM (doses to about 57.5 µM), for the others: at the highest dose activity change, negative = active. 340,000 tested, 1.9% active. AID 651965, 2013; active means well fitted falling curve with a large enough effect; inconclusive means small, poorly fitted or top-dose-only effect; inactive means no such curve, though single readings can be large or run the other way; further: potency means the concentration at half of the fitted maximal effect; the source files actives as falling curves though it sought activators and does not explain the sign; nearly all actives have a fitted effect of over 65% in size
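Buffer: 100 mM Tris/HCl pH8, 100 mM KCl, 0.05% low protease BSA, 2.5% glycerol, 0.01% Tween-20. ClpP 10 microg/mL final; 20 min RT; delta FRET normalized to ADEP and DMSO controls.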
TDP1 cell noCPT: qHTS for Inhibitors of human tyrosyl-DNA phosphodiesterase 1 (TDP1): qHTS in cells in absence of CPT; AID 686978, 2013; 420,000 tested, 15% active; Potency, µM (series often up to 46.2 µM), for the others: at the highest dose activity change, negative = growth inhibition, hits mostly inhibitors; DT40 Tdp1-/- hTDP1 cells, no CPT, ATP luminescence, 48 h; further: potency means the concentration at half of the fitted maximal effect; on the % scale 0 is the no-effect control and ±100 the full control effect; nearly all actives have a fitted effect of over 55% in size
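Seeded 400 DT40-hTDP1 cells/well (vehicle DMSO, no 20 nM CPT); pinned compounds; ≥48 hr at 37 °C; CellTiter-Glo luminescence as viability measure.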
IL1B secr inh: qHTS for Inhibitors of Inflammasome Signaling: IL-1-beta AlphaLISA Primary Screen; THP-1 LPS/ATP IL-1B secretion, AlphaLISA, 16 h; active compounds read low; activity change, % at 57.5 µM; 360,000 tested, 4.7% active; in the data active means activity change below about -50%; inconclusive means mostly about -30% to -49%; further: on the % scale 0 is the no-effect control and ±100 the full control effect
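Secreted IL-1B measured by AlphaLISA bead assay after 16 h compound exposure of THP-1 cells; compounds (final up to 57.5 uM) added 1 h before LPS (250 ng/mL) and ATP (1.25 mM) stimulation; lower signal means less secretion.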
D3 antag: qHTS of D3 Dopamine Receptor Antagonist: qHTS; D3R cells, DiscoveRx beta-arrestin luminescence, antagonist mode; active compounds read low; max response, negative = inhibition, %; 360,000 tested, 2.5% active; AID 652054, 2013; in the data active means max response below about -50%; inconclusive means no clear call, values can overlap the other calls; further: on the % scale 0 is the no-effect control and ±100 the full control effect
Target sequence (P35462 whole entry, looked up): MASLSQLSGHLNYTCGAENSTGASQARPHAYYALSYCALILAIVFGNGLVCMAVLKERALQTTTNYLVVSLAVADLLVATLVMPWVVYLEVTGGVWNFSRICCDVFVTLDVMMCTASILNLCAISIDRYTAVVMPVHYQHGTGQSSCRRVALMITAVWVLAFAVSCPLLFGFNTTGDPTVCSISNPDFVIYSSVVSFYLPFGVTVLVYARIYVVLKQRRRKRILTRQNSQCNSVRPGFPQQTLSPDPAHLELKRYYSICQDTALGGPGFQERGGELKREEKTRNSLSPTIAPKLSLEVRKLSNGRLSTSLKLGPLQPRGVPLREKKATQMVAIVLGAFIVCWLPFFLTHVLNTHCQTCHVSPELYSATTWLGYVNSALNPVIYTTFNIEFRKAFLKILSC
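Cells expressing the human receptor were seeded at 1500 cells/well, incubated overnight at 37 degrees C in 5% CO2, then exposed to library compounds with dopamine controls for 90 minutes at 37 degrees C before luminescent detection.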
D3 ag: qHTS of D3 Dopamine Receptor Agonist: qHTS. D(3) dopamine receptor (Homo sapiens), P35462. D3R DiscoveRx beta-arrestin cells, luminescence, 90 min. 410,000 tested, 0.58% active. max activation, %; in the data active means max activation above about 30%; further: 0% is about no effect
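Agonist mode: compounds and dopamine controls were applied to plated cells for 90 min at 37 degrees C after an overnight attachment at 1500 cells/well. Luminescent read-out followed 30 - 60 minutes at room temperature with DiscoveRx detection reagent.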
Numbers without * were called inactive. Unless noted, the call rests on the fitted dose curve; in most records, active means well fitted inhibition curve with a large enough effect; inconclusive means small, poorly fitted or top-dose-only effect; inactive means flat fitted curve, though single readings scatter.

What do the screens show for `O/N=C\c1ccc(-c2ccccc2)o1`?
DT40 TDP1 CPT: -3%; ClpP mod: -7%; TDP1 cell noCPT: 1%; IL1B secr inh: 0; D3 antag: 1; D3 ag: -2

Results for CCOCCCn1c(SCC(=O)Nc2ccc(C(C)C)cc2)nc2c(sc3ccccc32)c1=O ?
DT40 TDP1 CPT: -23%; ClpP mod: 1%; TDP1 cell noCPT: inconclusive; D3 ag: -10

Results for O=S1(=O)CCO[C@H]2CCCC[C@@H]2N1Cc1ccc(Cl)cc1 ?
DT40 TDP1 CPT: inconclusive; ClpP mod: 1%; TDP1 cell noCPT: 20µM*

Results for COc1cc(C(=O)NCCN2C(=O)S/C(=C\c3cccs3)C2=O)cc(OC)c1OC ?
DT40 TDP1 CPT: inconclusive; TDP1 cell noCPT: 16µM*; IL1B secr inh: -5; D3 antag: 21; D3 ag: 3

How did Cc1ccc(C(=O)Nc2ccccc2C(=O)NCC2CCCO2)cc1 (configuration not stated) do in these assays?
DT40 TDP1 CPT: -8%; ClpP mod: -1%; TDP1 cell noCPT: -4%; IL1B secr inh: -4; D3 antag: -12; D3 ag: -4

What do the screens show for `CC(C)c1ccc(Nc2c(-c3ccsc3)nc3ccc(Cl)cn23)cc1`?
DT40 TDP1 CPT: inconclusive; ClpP mod: -5%; TDP1 cell noCPT: inconclusive; D3 ag: -2

Results for CCOC(=O)CCc1c(C)c2ccc(OCC(=O)OC(C)C)cc2oc1=O ?
DT40 TDP1 CPT: -13%; ClpP mod: inconclusive; TDP1 cell noCPT: 0%; IL1B secr inh: -2; D3 antag: -12; D3 ag: -2

What do the screens show for `Cc1cc(C)c(NC(=S)N(CCN2CCCCC2)Cc2ccco2)c(C)c1`?
DT40 TDP1 CPT: inconclusive; TDP1 cell noCPT: 16µM*; IL1B secr inh: -3; D3 antag: -7; D3 ag: -7

What do the screens show for `CCN(C(=O)c1cnc(N2CCOCC2)c2ccccc12)c1cc(C)ccc1C`?
DT40 TDP1 CPT: 23µM*; ClpP mod: -24%; TDP1 cell noCPT: inconclusive; D3 ag: 0

Results for O=C(CSc1nc2ccccc2nc1N1CCCCC1)Nc1ccc(F)cc1 ?
DT40 TDP1 CPT: -11%; ClpP mod: -11%; TDP1 cell noCPT: inconclusive; IL1B secr inh: -18; D3 antag: 5; D3 ag: 0

Results for COCc1c(C(=O)N(C)Cc2ccccc2N2CCCC2)oc2ccccc12 ?
DT40 TDP1 CPT: inconclusive; ClpP mod: -4%; TDP1 cell noCPT: 23µM*; IL1B secr inh: -16; D3 antag: 16; D3 ag: -3

Results for O=C(c1ccccc1)N(Cc1ccccc1)c1ccccn1 ?
DT40 TDP1 CPT: -5%; ClpP mod: -4%; TDP1 cell noCPT: -15%; IL1B secr inh: 0; D3 antag: -30; D3 ag: -9

What do the screens show for `O=C(C1CCN(Cc2ccccc2)CC1)N1CCN(C/C=C/c2ccccc2)CC1`?
DT40 TDP1 CPT: inconclusive; ClpP mod: -3%; TDP1 cell noCPT: 23µM*; IL1B secr inh: inconclusive; D3 antag: -54*; D3 ag: -13

How did COc1cc(C#Cc2ccc3cc(C(C)(C)O)oc(=O)c3c2)cc(OC)c1 do in these assays?
DT40 TDP1 CPT: inconclusive; ClpP mod: 4%; TDP1 cell noCPT: inconclusive; IL1B secr inh: -5; D3 antag: 70; D3 ag: 31*
